According to PubChem BioAssay AID1117359 (Southern Research Institute, 2015):
The whole screen tested about 1,500 compounds, of which about 460 (31%) were called active.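 The calls were made as follows: active = viability at or below 80% at any tested concentration, marking the compound as toxic; inactive = the rest.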 The list is a sample of the results. Results with a measured potency or affinity are listed apart.

Experiment: THP-1 cell cytotoxicity, dose response, cytotoxicity control for Vif-APOBEC3G degradation inhibitor project, THP-1 cells (AID 1117359)
Conditions: THP-1 viability, CellTiter-Glo luminescence, 72 h; series mostly up to 40 µM; viability: at the top concentration

SMILES | viability | outcome
CN(C(=O)COc1ncnc2sccc12)c1ccccc1 | 107% (inactive) | 
CC(=O)N1CCN(c2ccc(NCc3ccccc3)cc2)CC1 | 90% (inactive) | 
O=C(C1CCC(CNc2c(N3CCCCC3)c(=O)c2=O)CC1)N1CCN(C2CCCCC2)CC1 (centres undefined) | 105% (inactive) | 
Cc1sc2nc(C)n(/N=C/c3ccccc3O)c(=O)c2c1C | 105% (inactive) | 
COc1cc2c(cc1N)-c1ccc(N)cc1C2 | 84% (inactive) | 
C=C(C)C(=O)Nc1cccc(C2=NOC3(C2)C[C@@H](C(N)=O)N(C(=O)c2cc([N+](=O)[O-])cc([N+](=O)[O-])c2)C3)c1 (some centres undefined) | 91.8% (inactive) | 
O=C(O)c1cc(Nc2cc(Cl)c3nonc3c2[N+](=O)[O-])ccc1O | 107% (inactive) | 
Cc1ccc(S(=O)(=O)Cn2nnnc2C(CC(C)C)N2CCN(C)CC2)cc1 (centres undefined) | 81.4% (inactive) | 
Cc1cc(C)cc(NCCC#N)c1 | 88.6% (inactive) | 
CCOC(=O)C1=C(O)/C(=C\c2ccc(CNC(=O)C(=O)Nc3ccccc3)o2)N=C1C | 80.2% (inactive) | 
CCCOC(=O)Nc1sc2c(c1C(=O)OCC)CCC2 | 82.4% (inactive) | 
Cc1c(C(=O)O)cccc1-n1c(C)cc(/C=N/Nc2ccc([N+](=O)[O-])cn2)c1C | 110% (inactive) | 
CCOC(=O)CSc1nncc2ccc(OC)c(OC)c12 | 98.2% (inactive) | 
CC(NC(=O)Nc1ccc(O)cc1)(C(F)(F)F)C(F)(F)F | 99.2% (inactive) | 
N#Cc1c(-c2ccccc2)nc2n1CCS2 | 82.6% (inactive) | 
Nc1ccc(-c2nc3cc(N)ccc3n2CCO)cc1 | 104% (inactive) | 
CC(=O)Nc1ccc(C(=O)Nc2cccc(-c3cnc4ccccc4n3)c2)cc1 | 81.6% (inactive) | 
CC1=CC(C)(C)n2c(O)c(N=NC(N)=S)c3c(C)c(C)cc1c32 | 91.2% (inactive) | 
COC(=O)CCC(=O)OC1(C)C(=O)C2=CN(CCCOC(C)C)C(c3ccc(OC)cc3)=CC2=C(Br)C1=O (centres undefined) | 96.9% (inactive) | 
O=C(O)C1Nc2ccc(Br)cc2C2C=CCC12 (centres undefined) | 109% (inactive) | 
C/C(=N\Nc1ccc2nncn2n1)c1ccc(Br)s1 | 92.1% (inactive) | 
CC(=O)Nc1ccc(/C=N/Nc2ccc(C(=O)c3c(C)cc4ccccn34)cc2[N+](=O)[O-])cc1 | 102% (inactive) | 
O=C1CC(Nc2ccc(N3CCOCC3)cc2)C(=O)N1c1cccc(C(F)(F)F)c1 (centres undefined) | 101% (inactive) | 
O=C(O)c1ccc(-n2cccc2/C=N\NC(=O)c2cc3cc(Br)ccc3o2)cc1 | 102% (inactive) | 
CCOC(=O)C1CCN(C(=O)Nc2ccc3nc(-c4ccco4)c(-c4ccco4)nc3c2)CC1 |  | inactive
O=C(O)Cn1c(=O)c2c(c3ccccc31)CCC2 | 81.8% (inactive) | 
O=C(O)c1cccc(-n2cccc2/C=C/[N+](=O)[O-])c1 | 107% (inactive) | 

SMILES | viability | outcome
Cc1cccc(NC(=S)NC(=O)/C=C/c2ccco2)c1 | 94.8% (inactive) | 
CC(=O)c1ccc(S(=O)(=O)Nc2cccc(-c3ccc(N4CCOCC4)nn3)c2)cc1 | 81.9% (inactive) | 
CCCCOC(=O)CCCN1C(=O)/C(=C2\SC(=S)N(CCCC(=O)OCCCC)C2=O)SC1=S | 91.9% (inactive) | 
Nc1ncnc2c1cnn2C1CCCCC1 | 96.9% (inactive) | 
Cc1ccc(Nc2ccc(N)cc2S(=O)(=O)O)cc1 |  | inactive
CCOCCCNC(=O)C1CCN(S(=O)(=O)CC)CC1 | 111% (inactive) | 
CCOC(=O)N1CCC(NC(=O)c2ccc(OC)c(CN3CC(=O)N4CCCC4C3=O)c2)CC1 (centres undefined) | 114% (inactive) | 
C=CCN1C(=O)/C(=C\c2ccco2)C(C(=O)OC)=C1C | 104% (inactive) | 
O=C(O)c1ccc(S(=O)(=O)c2ccc([N+](=O)[O-])cc2[N+](=O)[O-])cc1 | 97.5% (inactive) | 
O=[N+]([O-])c1ccccc1S(=O)(=O)NC1CCCC1 | 104% (inactive) | 
CCNC(=O)C1CC(=O)N(Cc2ccc(F)cc2)C(=Nc2ccc(OC)cc2)S1 (centres undefined) | 87.7% (inactive) | 
CCOC(=O)C1CC(CN2C(=O)c3ccccc3C2=O)OC1=O (centres undefined) | 93.9% (inactive) | 
CC1CCCCC1NC(=S)Nc1cccc(S(=O)(=O)N(C)C)c1 (centres undefined) | 100% (inactive) | 
O=C1N(Cc2cccnc2)C[C@@H]2C[C@@H](c3ccc4nsnc4c3)N3CCC[C@@]123 | 103% (inactive) | 
Cc1cc(NC(=O)Cc2cccs2)no1 | 93.5% (inactive) | 
CN1CCN(NC(=O)c2ccc(S(=O)(=O)N3CC4(C)CC3CC(C)(C)C4)cc2)CC1 (centres undefined) | 84.6% (inactive) | 
CCC(C)n1c(-c2cccc(S(=O)(=O)N3CCOCC3)c2)n[nH]c1=S (centres undefined) | 84.1% (inactive) | 
Cc1cc(NC(=O)Cn2cnc3c(nnn3-c3cccc(F)c3)c2=O)no1 | 108% (inactive) | 
COc1ccccc1NS(=O)(=O)c1cc(C(=O)NCCN2CCOCC2)ccc1Cl | 84.2% (inactive) | 
Oc1c(CN2CCOCC2)cc(CN2CCOCC2)c(O)c1O | 94% (inactive) | 
CCOc1ccc(-n2c(SCC(N)=O)nnc2-c2cccnc2)cc1 | 99.5% (inactive) | 
CN(Cc1cccs1)C(=O)Cn1cnc2ccccc2c1=O | 84.5% (inactive) | 
O=C(NCCc1ccccc1)c1ccc2nc(-c3ccco3)c(-c3ccco3)nc2c1 | 86.9% (inactive) | 
O=C1CC(NCc2ccco2)C(=O)N1CCc1ccccc1 (centres undefined) | 113% (inactive) | 
Cc1c(F)cccc1NC(=O)CCCCCC1NC(=O)NC1C (centres undefined) | 89.3% (inactive) | 
CCN1C[C@@H]2[C@@H]3C(=O)N(Cc4ccccc4)C(=O)[C@@H]3[C@](C)(C(=O)OC)N2C1=NC1CCCCC1 | 99.2% (inactive) | 
CO[C@H]1C=CO[C@@]2(C)Oc3c(C)c(O)c4c(O)c(c(C=NN5CCN(C)CC5)c(O)c4c3C2=O)NC(=O)C(C)=CC=C[C@H](C)[C@H](O)[C@@H](C)[C@@H](O)[C@@H](C)[C@H](OC(C)=O)[C@@H]1C | 86.4% (inactive) | 
